# In PubChem BioAssay AID2733 (National Center for Advancing Translational Sciences (NCATS), 2010):
# Inconclusive results are not listed. A call without a number means that no potency is given here. Calls of active or inactive are those of the source. The call rests on the fitted dose curve; in most records, active means well fitted inhibition curve with a large enough effect; inconclusive means small, poorly fitted or top-dose-only effect; inactive means flat fitted curve, though single readings scatter.
# Experiment: High Content Assay for Compounds that inhibit the Assembly of the Perinucleolar Compartment: PC3M Cytotoxicity
# Settings: PC3M cells, ATPLite luminescence viability, 24 h; series mostly up to 46.1 µM
# Source text: High Content Assay for Compounds that inhibit the Assembly of the Perinucleolar Compartment
# NIH Chemical Genomics Center [NCGC]
# NIH Molecular Libraries Probe Centers Network [MLPCN]
# Assay Submitter (PI): Sui Huang, Northwestern University, Feinberg School of Medicine, Cell and Molecular Biology, Chicago, Illinois.
# The perinucleolar compartment (PNC) is a non-membrane-bound nuclear subdomain that is associated with but structurally distinct from the nucleolus. The PNC is a heritable trait, in which the number of PNCs per cell in daughter cells often mimics that of their mother cells. The PNC is heterogeneous in shape, is stable through interphase, disassembles during mitosis, and reassembles in early G1. The PNC is concentrated with newly synthesized RNA polymerase III (pol III) RNAs (MRP RNA, RNAse P H1 RNA, hY RNAs[hY1, 2, 5], Alu RNA, and SRP [7SL] RNA) and RNA binding proteins (nucleolin, PTB, CUG-BP, KSRP, Raver1, Raver2, and Rod).
# Extensive in vitro studies have shown that the PNC is unique to tumor cells and preferentially forms in tumor cells derived from solid tissues. […]
# 5. Luminescencent signal was detected on a Viewlux CCD based imager (PerkinElmer) with a clear filter and a 30 second integration time. […]
row,Compound,Potency
1,Cc1c2ccncc2c(C)c2c1[nH]c1ccccc12,31.6 µM (active)
2,Cc1ccc(C(O)(C(=O)NNC(=O)CN2CCN(C)CC2)c2ccc(C)cc2)cc1,inactive
